Assay [1] is described as follows: Cell Proliferation Assay Versus the ED40515 IL2 Dependent ATL cell lines (AID 1053195; calls by dose curve). The settings on record: ED40515 IL2-dependent ATL cells. The method, boiled down: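 CellTiter-Glo luminescence (15 min, RT) measured viability after 48 hours at 37C; cells were ED40515 +IL2, 1000/well, in phenol red-free RPMI with 5% FBS. Controls: DMSO and 9.2 uM bortezomib.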

Assay [2] can be described thus: High-throughput drug toxicity screening in the BPDCN cell line Gen2.2 (AID 1224824; call rule not given here;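 also: cells exposed to compounds for 48 h before reading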). Conditions: Gen2.2 BPDCN cells; at 45.8 µM (top of the series) unless noted. The method, boiled down:
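Gen2.2, 500 cells/well, phenol red-free RPMI/10% FBS/Pen-Strep; 48 h cpd, 37 °C/5% CO2; CTG lum, 15 min RT. Norm: DMSO = 100%, bortezomib 9.2 uM final = 0%.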

Assay [3] can be described thus: High-throughput drug toxicity screening in the BPDCN cell line Cal-1 (AID 1224825; call rule not given here). The settings on record: Cal-1 BPDCN cell viability, qHTS; at 45.8 µM (top of the series) unless noted. Summed up:
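Percent activity derived from CellTiter-Glo luminescence, scaling DMSO to 100% and 9.2 uM final bortezomib to 0%. BPDCN Cal-1 cells (500/well, RPMI plus 10% FBS) incubated with compounds 48 hours at 37C before reading.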

A short description of assay [4]: qHTS assay for measurement of the activity of small molecule inhibitors on Zika virus induced Caspase-3 activity in human iPSC derived neural progenitor cells (hNPCs) (AID 1224857). Also: % of control where 0% means no effect; nearly all actives have a fitted effect of over 65% in size. The settings on record: hNPCs ZIKV-induced caspase-3/7, Caspase-Glo luminescence, 6 h; series mostly up to 45.7 µM. Summed up:
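Pretreat hNPCs with compound 1 h; infect ZIKV 2 FFU/cell; 6 h 37 C, 5% CO2; Caspase-Glo 3/7, 30 min RT; luminescence; normalize to no-virus and virus-only wells.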
In general terms: Quantitative high-throughput screening tests each substance at several concentrations.

Assay [5] can be described thus: qHTS assay for measurement of the activity of small molecule inhibitors on Zika virus induced Caspase-3 activity in human astrocytoma cells (AID 1224859).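 Also: plate controls were ZIKV-infected untreated cells for no effect and uninfected cells for full effect.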 The settings on record: SNB-19 ZIKV-induced caspase-3/7, luminescence, 6 h; series mostly up to 45.7 µM. Summed up:
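Human SNB-19 astrocytoma cells in RPMI 1640 with 10% FBS receive compound one hour ahead of Zika virus at 2 FFU/cell. After 6 h infection, caspase-3/7 activity is detected by Caspase-Glo luminescence.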

The nature of assay [6]: qHTS Screen of the MIPE 4.0 Collection Against Ewings Sarcoma (RDES) (AID 1259252). Also: nearly all actives have a fitted effect of over 35% in size. Also: potency is read from the fitted curve at half-maximal effect. The settings on record: RD-ES Ewing sarcoma viability, CellTiter-Glo, 48 h; series mostly up to 45.8 µM. Summed up:
(§1)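 Cells plated in serum-containing RPMI (5% FBS) and treated with compound dilutions for 48 h. Readout luminescent viability; normalization relied on vehicle (no inhibition) and media-only columns (full inhibition).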

A short description of assay [7]: qHTS Screen of the MIPE 4.0 Collection Against Ewings Sarcoma (EW8) (AID 1259255). Also: nearly all actives have a fitted effect of over 35% in size. Also: potency is read from the fitted curve at half-maximal effect.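 As to viability: 100% = DMSO-treated cells and 0% = medium-only wells without cells.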 The settings on record: EW8 Ewing sarcoma viability, CellTiter-Glo, 48 h; series mostly up to 45.8 µM. The method, boiled down:
as §1

Assay [8] in a line: qHTS Screen of the MIPE 4.0 Collection Against Ewings Sarcoma (TC32) (AID 1259256). Also: nearly all actives have a fitted effect of over 45% in size. Also: potency is read from the fitted curve at half-maximal effect. The settings on record: TC32 Ewing sarcoma viability, CellTiter-Glo, 48 h; series mostly up to 45.8 µM. Summed up: as §1
Assay [9] is described as follows: Identifying Small Molecule Inhibitors of Pancreatic Cancer Stem Cells (SN12C, Adherent) (AID 1259358).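 Also: cell survival measured after 48 h of compound exposure.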 The settings on record: viability/growth inhibition; series mostly up to 46.1 µM. The method, boiled down: (§2)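 Pre-formed 14-day tumor spheroids or adherent cells dosed and incubated 48 h, 37C, 5% CO2. Viability assessed by CellTiter-Glo.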
Assay [10] can be described thus: Identifying Small Molecule Inhibitors of Pancreatic Cancer Stem Cells (SN12C, Spheroid) (AID 1259360). Also: potency is read from the fitted curve at half-maximal effect.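 As to viability (% of control): 100% = DMSO-treated cells and 0% = wells without cells.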 The settings on record: Potency: SN12C spheroid viability; series mostly up to 46.1 µM. Summed up: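 Spheroids grown 14 days in stem cell media on hydrogel-coated nonadherent plates; 2D lines seeded directly. Compounds added after 4 h attachment, 48 h at 37C, 5% CO2; CellTiter-Glo luminescence normalized to DMSO (no inhibition) and no-cell wells (full inhibition).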

A short description of assay [11]: Identifying Small Molecule Inhibitors of Pancreatic Cancer Stem Cells (A278, Adherent) (AID 1259361). Also: nearly all actives have a fitted effect of over 35% in size.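 As to viability (% of control): 100% = DMSO-treated cells and 0% = cell-free media-only wells.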 The settings on record: series mostly up to 46.1 µM. Summed up: as §2
A short description of assay [12]: P-glycoprotein substrates identified in KB-8-5-11 adenocarcinoma cell line, qHTS therapeutic library screen (AID 1346987). Also: nearly all actives have a fitted effect of over 65% in size. Also: potency is read from the fitted curve at half-maximal effect. The settings on record: KB-8-5-11 (P-gp overexpressing) viability, CellTiter-Glo, 72 h; series mostly up to 44.5 µM. The method, boiled down: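 Compounds are pinned in dose-response onto KB-8-5-11 cells (500 cells/well, colchicine-free medium) and left 72 h at 37 degree C. CellTiter-Glo luminescence then yields AC50 values.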

Assay [13] in a line: qHTS Screen of the MIPE 4.0 Collection Against Ewings Sarcoma (TC71) (AID 1259253). Also: nearly all actives have a fitted effect of over 40% in size. Also: potency is read from the fitted curve at half-maximal effect. Conditions: TC71 Ewing sarcoma viability, CellTiter-Glo, 48 h; series mostly up to 45.8 µM. Summed up:
as §1

The nature of assay [14]: Identifying Small Molecule Inhibitors of Pancreatic Cancer Stem Cells (Panc1, Adherent) (AID 1259362).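 Also: compound exposure lasted 48 h before the viability read; plate controls were DMSO-treated cells for no effect and cell-free media wells for full effect.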 The settings on record: Potency: viability; series mostly up to 46.1 µM. Summed up: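 Cytotoxicity read by CellTiter-Glo luminescence after 48 h compound exposure at 37C; percent activity scaled between DMSO-treated cells and cell-free wells. Spheroid formats used cells pre-formed 14 days in stem cell media on hydrogel.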

Assay [15] in a line: P-glycoprotein substrates identified in KB-3-1 adenocarcinoma cell line, qHTS therapeutic library screen (AID 1346986). Also: nearly all actives have a fitted effect of over 60% in size.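 Also: potency is read from the fitted curve at half-maximal effect; potency is for cytotoxicity meaning loss of cell viability.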 The settings on record: KB-3-1 parental cells viability, CellTiter-Glo, 72 h; series mostly up to 44.5 µM. The method, boiled down: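 Viability read by CellTiter-Glo after 72 h compound exposure in dose-response of KB-3-1 and KB-8-5-11 (P-gp-high) cells. Hits needed AC50 < 10 uM, >50% maximum response and curve class -1.1 to -2.4. Cherry-picks retested ± tariquidar, including pcDNA/MDR-19 HEK-293 pair.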

A short description of assay [16]: Cell Proliferation Assay Versus the ED40515 IL2 Independent ATL cell lines (AID 1053194; calls by dose curve). The settings on record: ED40515 IL2-independent ATL cells. The method, boiled down: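 CellTiter-Glo luminescence, read after 15 min at RT, gave viability of IL-2-free ED40515 cells (1000/well, RPMI plus 5% FBS) following 48 h drug exposure at 37C. Control wells held DMSO or 9.2 uM bortezomib.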

Assay [17] can be described thus: qHTS assay to identify small molecule inhibitors of chordoma cells - UCH-1 (AID 1259355). Also: % is scaled to controls: 0 for no effect and ±100 for the full control effect; nearly all actives have a fitted effect of over 55% in size. Conditions: UCH-1 chordoma viability, CellTiter-Glo, 48 h, combination, with auranofin plus four topoisomerase inhibitors; series mostly up to 46.1 µM. The method, boiled down:
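800 cells/well, overnight attach; compounds pinned at 15 concs, then auranofin/camptothecin/doxorubicin/rubitecan/topotecan combo added; 48hr 37 C, 5% CO2; CellTiter-Glo, 30min RT, luminescence.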

The nature of assay [18]: qHTS assay to identify small molecule inhibitors of chordoma cells - UCH-2 (AID 1259356). Also: % is scaled to controls: 0 for no effect and ±100 for the full control effect. Conditions: UCH-2 chordoma viability, CellTiter-Glo ATP luminescence, 48 h; series mostly up to 46.1 µM.
The nature of assay [19]: Natriuretic polypeptide receptor (hNpr1) antagonism - Pilot counterscreen GloSensor control cell line (AID 1347045; calls by dose curve; also: % is scaled to controls: 0 for no effect and ±100 for the full control effect). The settings on record: HEK293 cGMP GloSensor cells, SNP-stimulated luminescence, 20 min; series mostly up to 38.3 µM. The method, boiled down: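 Control counterscreen: luciferase cGMP-biosensor HEK293 cells (no Npr1) received compound for 30 min at room temperature after GloSensor substrate loading. Luminescence was measured before and 20 min after soluble guanylyl cyclase activation by 50 uM nitroprusside.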
On the technique in general: Counterscreens check selectivity or assay interference.

The results in this text go back to PubChem BioAssay (NCATS).

Results filed as inconclusive are left out. Active and inactive are the calls of the source. Unless noted, calls follow the shape of the dose curve; as a rule, active = well fitted curve in the direction sought with a large enough effect; inconclusive = small, poorly fitted or top-dose-only effect, or another doubt; inactive = no such curve, though single readings can be large; an effect the other way counts as inactive or inconclusive.

For `CC(C)OC(=O)C1=CN(C(=O)c2ccc(F)c(F)c2)CC(C)(C)c2c1[nH]c1ccccc21`, the Potency in assay [1] is 4.18 µM (active). Also, the cell viability, % of control (lower = more cytotoxic) in [2] amounted to 115%. For the same compound, in assay [3], the viability (% of control) turned out to be 108%. Also, the Potency result in assay [4], in assay [5], in assay [6], in assay [7], in assay [8] and in [9] was “inactive” each time. Further, the Potency result in [10] and in assay [12] was “inactive” in each case. For the same compound, the IC50 (viability decrease) entry in assay [11] is “inactive”.
As for `CCn1c(-c2nonc2N)nc2cnc(Oc3cccc(NC(=O)c4ccc(OCCN5CCOCC5)cc4)c3)cc21`, the Potency in assay [1] is 0.59 µM (active); in [6] it was 5.9 µM (active); in assay [13], 13.2 µM (active); in assay [7], 11.8 µM (active); in [8], 5.9 µM (active); in assay [15] it was 3.66 µM (active). The Potency in assay [12] is 1.64 µM (active). In addition, the cell viability, % of control (lower = more cytotoxic) in assay [2] was 84.4%. In addition, the viability (% of control) in assay [3] is 33.2%. Also, the Potency entry in assay [4], in [5], in assay [9] and in assay [14] was “inactive” in each case.
Regarding `CCOC(=O)N[C@@H]1CC[C@@H]2[C@@H](C1)C[C@H]1C(=O)O[C@H](C)[C@H]1[C@@H]2C=Cc1ccc(-c2cccc(F)c2)cn1`, the Potency in assay [16] was 16.6 µM (active); in [13], 20.9 µM (active); in assay [8] it was 18.7 µM (active); in assay [10] it was 14.8 µM (active). Also, in assay [3], the viability (% of control) was 20%. The Potency result in [4], in assay [5] and in assay [14] was “inactive” each time.
As to `O=C1CCCC2=C1C(c1[nH]ncc1Cl)N=C(Nc1nc3ccccc3o1)N2` (configuration not stated), the Potency in [1] was 29.6 µM (active); in assay [13], 10.5 µM (active). For the same compound, in assay [3], the viability (% of control) came to 82.3%. The Potency result in assay [4], in assay [6], in assay [8], in assay [9], in [10] and in assay [14] was “inactive” in each case. For the same compound, the Potency entry in assay [15] and in assay [12] was “inactive” each time.
Regarding `COc1cc2c(cc1OC)CN(CCc1ccc(NC(=O)c3cccc4c(=O)c5cccc(OC)c5[nH]c34)cc1)CC2`, the Potency in [1] was 16.6 µM (active); in [6], 10.5 µM (active); in assay [13] it was 20.9 µM (active). Also, the cell viability, % of control (lower = more cytotoxic) in assay [2] is 238%. For the same compound, the viability (% of control) in assay [3] worked out at 104%. For the same compound, the Potency result in assay [4], in [5], in assay [9], in assay [10], in assay [14] and in assay [12] was “inactive” throughout. Moreover, the IC50 (viability decrease) in assay [11] is 10.5 µM (active).
On to `NC[C@H](O)c1ccc(O)c(O)c1`, for which the cell viability, % of control (lower = more cytotoxic) in assay [2] worked out at 132%. The viability (% of control) in assay [3] amounted to 96.3%. In addition, the Potency entry in assay [4], in assay [5], in [6], in assay [13], in assay [7] and in assay [8] was “inactive” in each case. In [17], the Potency result is “inactive”. Further, the call in [18] and in assay [19] was inactive.
As for `CCN(CC)CCCC(C)Nc1ccnc2cc(Cl)ccc12` (configuration not stated), the cell viability, % of control (lower = more cytotoxic) in assay [2] is 103%. The viability (% of control) in assay [3] was 21.4%. Also, the Potency result in assay [4], in assay [5], in [6], in assay [13], in assay [7] and in assay [8] was “inactive” each time. Moreover, the Potency result in assay [17], in assay [15] and in assay [12] was “inactive” throughout.
For the compound `Cc1cc(C=c2sc3nc4ccccc4n3c2=O)c(C)n1-c1ccccc1`, the Potency in assay [1] was 6.62 µM (active). Further, the cell viability, % of control (lower = more cytotoxic) in assay [2] was found to be 74.1%. Besides, in [3], the viability (% of control) is 103%. For the same compound, the Potency result in assay [6], in [7], in assay [9], in [10] and in assay [12] was “inactive” each time. Also, the IC50 (viability decrease) result in assay [11] is “inactive”.
